# According to article PMC11006913:
# What was measured:
# Assay in all cases: PBM; 200 nM protein, PBS
# Settings in all cases: dsDNA, one strand shown
# HOXD13 [1] = biological target: HOXD13 (Homo sapiens, UniProt P35453 263-343, T313R)
# HOXD13 [2] = biological target: HOXD13 (Homo sapiens, UniProt P35453 263-343)
# HOXD13 [3] = biological target: HOXD13 (Homo sapiens, UniProt P35453 263-343, T313A)
# HOXA4 [4] = biological target: HOXA4 (Homo sapiens, UniProt Q00056 201-287, W262R)
# HOXA4 [5] = biological target: HOXA4 (Homo sapiens, UniProt Q00056 201-287, R217L)
# HOXA4 [6] = biological target: HOXA4 (Homo sapiens, UniProt Q00056 201-287)
# HOXA4 [7] = biological target: HOXA4 (Homo sapiens, UniProt Q00056 201-287, W262F)
# MSX2 [8] = biological target: MSX2 (Homo sapiens, UniProt P35548 130-214, R199I)
# MSX2 [9] = biological target: MSX2 (Homo sapiens, UniProt P35548 130-214)
# MSX2 [10] = biological target: MSX2 (Homo sapiens, UniProt P35548 130-214, F161Y)
# VAX1 [11] = biological target: VAX1 (Homo sapiens, UniProt Q5SQQ9 86-172)
# VAX1 [12] = biological target: VAX1 (Homo sapiens, UniProt Q5SQQ9 86-172, T142I)
# VAX1 [13] = biological target: VAX1 (Homo sapiens, UniProt Q5SQQ9 86-172, K157R)
# HOXB6 [14] = biological target: HOXB6 (Homo sapiens, UniProt P17509 132-218, K202E)
# HOXB6 [15] = biological target: HOXB6 (Homo sapiens, UniProt P17509 132-218)
# ALX3 [16] = biological target: ALX3 (Homo sapiens, UniProt O95076 139-225, N203Q)
# ALX3 [17] = biological target: ALX3 (Homo sapiens, UniProt O95076 139-225)
# ALX3 [18] = biological target: ALX3 (Homo sapiens, UniProt O95076 139-225, L168Q)
# ALX3 [19] = biological target: ALX3 (Homo sapiens, UniProt O95076 139-225, L168V)
# ALX3 [20] = biological target: ALX3 (Homo sapiens, UniProt O95076 139-225, N203S)
# ALX3 (Homo sapiens, UniProt O95076 139-225, N203S), sequence (O95076 139-225 N203S): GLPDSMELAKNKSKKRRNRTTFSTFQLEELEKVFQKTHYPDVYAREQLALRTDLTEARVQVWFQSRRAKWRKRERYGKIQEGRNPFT
# HOXA4 (Homo sapiens, UniProt Q00056 201-287), sequence (Q00056 201-287): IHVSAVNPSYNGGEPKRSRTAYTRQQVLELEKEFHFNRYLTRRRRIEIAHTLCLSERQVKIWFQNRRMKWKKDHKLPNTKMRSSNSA
# HOXD13 (Homo sapiens, UniProt P35453 263-343), sequence (P35453 263-343): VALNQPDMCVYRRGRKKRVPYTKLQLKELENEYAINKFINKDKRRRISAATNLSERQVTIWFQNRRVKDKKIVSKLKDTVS
# ALX3 (Homo sapiens, UniProt O95076 139-225, N203Q), sequence (O95076 139-225 N203Q): as the sequence (O95076 139-225 N203S) above, with S65Q counted along it
# ALX3 (Homo sapiens, UniProt O95076 139-225), sequence (O95076 139-225): as the sequence (O95076 139-225 N203S) above, with S65N counted along it
# VAX1 (Homo sapiens, UniProt Q5SQQ9 86-172, T142I), sequence (Q5SQQ9 86-172 T142I): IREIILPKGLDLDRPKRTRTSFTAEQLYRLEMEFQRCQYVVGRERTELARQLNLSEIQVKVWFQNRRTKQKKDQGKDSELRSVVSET
# HOXA4 (Homo sapiens, UniProt Q00056 201-287, R217L), sequence (Q00056 201-287 R217L): as the sequence (Q00056 201-287) above, with R17L counted along it
# HOXB6 (Homo sapiens, UniProt P17509 132-218, K202E), sequence (P17509 132-218 K202E): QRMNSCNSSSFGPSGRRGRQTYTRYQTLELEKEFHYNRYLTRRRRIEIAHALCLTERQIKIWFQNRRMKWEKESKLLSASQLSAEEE
# HOXD13 (Homo sapiens, UniProt P35453 263-343, T313A), sequence (P35453 263-343 T313A): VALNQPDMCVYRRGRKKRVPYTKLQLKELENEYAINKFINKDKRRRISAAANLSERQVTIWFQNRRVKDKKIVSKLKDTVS
# HOXB6 (Homo sapiens, UniProt P17509 132-218), sequence (P17509 132-218): as the sequence (P17509 132-218 K202E) above, with E71K counted along it
# ALX3 (Homo sapiens, UniProt O95076 139-225, L168Q), sequence (O95076 139-225 L168Q): as the sequence (O95076 139-225 N203S) above, with L30Q, S65N counted along it
# VAX1 (Homo sapiens, UniProt Q5SQQ9 86-172, K157R), sequence (Q5SQQ9 86-172 K157R): as the sequence (Q5SQQ9 86-172 T142I) above, with I57T, K72R counted along it
# VAX1 (Homo sapiens, UniProt Q5SQQ9 86-172), sequence (Q5SQQ9 86-172): as the sequence (Q5SQQ9 86-172 T142I) above, with I57T counted along it
# ALX3 (Homo sapiens, UniProt O95076 139-225, L168V), sequence (O95076 139-225 L168V): as the sequence (O95076 139-225 N203S) above, with L30V, S65N counted along it
# HOXD13 (Homo sapiens, UniProt P35453 263-343, T313R), sequence (P35453 263-343 T313R): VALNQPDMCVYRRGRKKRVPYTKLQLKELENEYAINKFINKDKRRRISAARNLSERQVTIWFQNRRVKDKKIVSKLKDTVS
# HOXA4 (Homo sapiens, UniProt Q00056 201-287, W262R), sequence (Q00056 201-287 W262R): as the sequence (Q00056 201-287) above, with W62R counted along it
# MSX2 (Homo sapiens, UniProt P35548 130-214), sequence (P35548 130-214): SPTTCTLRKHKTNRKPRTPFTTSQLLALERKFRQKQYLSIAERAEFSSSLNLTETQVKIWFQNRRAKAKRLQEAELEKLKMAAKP
# HOXA4 (Homo sapiens, UniProt Q00056 201-287, W262F), sequence (Q00056 201-287 W262F): as the sequence (Q00056 201-287) above, with W62F counted along it
# MSX2 (Homo sapiens, UniProt P35548 130-214, F161Y), sequence (P35548 130-214 F161Y): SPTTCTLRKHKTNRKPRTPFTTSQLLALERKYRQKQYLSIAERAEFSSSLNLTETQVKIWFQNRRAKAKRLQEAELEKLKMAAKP
# MSX2 (Homo sapiens, UniProt P35548 130-214, R199I), sequence (P35548 130-214 R199I): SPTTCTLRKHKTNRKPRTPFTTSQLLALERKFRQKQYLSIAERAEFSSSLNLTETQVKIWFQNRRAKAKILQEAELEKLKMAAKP
sequence,measurement,setting,value
CGGCCACC,binding signal,HOXD13 [1],"9.38 upbm affinity estimate (log intensity, higher = more binding, comparable within an allelic series)"
same,binding signal,HOXD13 [2],"9.42 upbm affinity estimate (log intensity, higher = more binding, comparable within an allelic series)"
same,binding signal,HOXD13 [3],"9.39 upbm affinity estimate (log intensity, higher = more binding, comparable within an allelic series)"
CCGGGCGC,binding signal,HOXA4 [4],"9.61 upbm affinity estimate (log intensity, higher = more binding, comparable within an allelic series)"
same,binding signal,HOXA4 [5],"9.64 upbm affinity estimate (log intensity, higher = more binding, comparable within an allelic series)"
same,binding signal,HOXA4 [6],"9.56 upbm affinity estimate (log intensity, higher = more binding, comparable within an allelic series)"
same,binding signal,HOXA4 [7],"9.82 upbm affinity estimate (log intensity, higher = more binding, comparable within an allelic series)"
CGCGTGGC,binding signal,MSX2 [8],"9.55 upbm affinity estimate (log intensity, higher = more binding, comparable within an allelic series)"
same,binding signal,MSX2 [9],"9.66 upbm affinity estimate (log intensity, higher = more binding, comparable within an allelic series)"
same,binding signal,MSX2 [10],"9.65 upbm affinity estimate (log intensity, higher = more binding, comparable within an allelic series)"
AGATATAC,binding signal,VAX1 [11],"8.24 upbm affinity estimate (log intensity, higher = more binding, comparable within an allelic series)"
same,binding signal,VAX1 [12],"8.22 upbm affinity estimate (log intensity, higher = more binding, comparable within an allelic series)"
same,binding signal,VAX1 [13],"8.23 upbm affinity estimate (log intensity, higher = more binding, comparable within an allelic series)"
CGCTCCGC,binding signal,HOXB6 [14],"9.03 upbm affinity estimate (log intensity, higher = more binding, comparable within an allelic series)"
same,binding signal,HOXB6 [15],"9.09 upbm affinity estimate (log intensity, higher = more binding, comparable within an allelic series)"
GGGGGGAC,binding signal,VAX1 [11],"6.83 upbm affinity estimate (log intensity, higher = more binding, comparable within an allelic series)"
same,binding signal,VAX1 [12],"7.14 upbm affinity estimate (log intensity, higher = more binding, comparable within an allelic series)"
same,binding signal,VAX1 [13],"7.04 upbm affinity estimate (log intensity, higher = more binding, comparable within an allelic series)"
AGCGCCCG,binding signal,HOXB6 [14],"8.99 upbm affinity estimate (log intensity, higher = more binding, comparable within an allelic series)"
same,binding signal,HOXB6 [15],"8.92 upbm affinity estimate (log intensity, higher = more binding, comparable within an allelic series)"
AGCCGGCT,binding signal,ALX3 [16],"7.78 upbm affinity estimate (log intensity, higher = more binding, comparable within an allelic series)"
same,binding signal,ALX3 [17],"8.13 upbm affinity estimate (log intensity, higher = more binding, comparable within an allelic series)"
same,binding signal,ALX3 [18],"7.76 upbm affinity estimate (log intensity, higher = more binding, comparable within an allelic series)"
same,binding signal,ALX3 [19],"7.76 upbm affinity estimate (log intensity, higher = more binding, comparable within an allelic series)"
same,binding signal,ALX3 [20],"7.77 upbm affinity estimate (log intensity, higher = more binding, comparable within an allelic series)"
CGTCGCGC,binding signal,ALX3 [16],"7.76 upbm affinity estimate (log intensity, higher = more binding, comparable within an allelic series)"
same,binding signal,ALX3 [17],"7.7 upbm affinity estimate (log intensity, higher = more binding, comparable within an allelic series)"
same,binding signal,ALX3 [18],"7.79 upbm affinity estimate (log intensity, higher = more binding, comparable within an allelic series)"
same,binding signal,ALX3 [19],"7.7 upbm affinity estimate (log intensity, higher = more binding, comparable within an allelic series)"
same,binding signal,ALX3 [20],"7.8 upbm affinity estimate (log intensity, higher = more binding, comparable within an allelic series)"
CCCCAGCG,binding signal,MSX2 [8],"9.51 upbm affinity estimate (log intensity, higher = more binding, comparable within an allelic series)"
same,binding signal,MSX2 [9],"9.6 upbm affinity estimate (log intensity, higher = more binding, comparable within an allelic series)"
same,binding signal,MSX2 [10],"9.52 upbm affinity estimate (log intensity, higher = more binding, comparable within an allelic series)"
CGGCTTCC,binding signal,HOXA4 [4],"9.74 upbm affinity estimate (log intensity, higher = more binding, comparable within an allelic series)"
same,binding signal,HOXA4 [5],"9.5 upbm affinity estimate (log intensity, higher = more binding, comparable within an allelic series)"
same,binding signal,HOXA4 [6],"9.53 upbm affinity estimate (log intensity, higher = more binding, comparable within an allelic series)"
same,binding signal,HOXA4 [7],"9.63 upbm affinity estimate (log intensity, higher = more binding, comparable within an allelic series)"
AACGCGGC,binding signal,HOXB6 [14],"9.12 upbm affinity estimate (log intensity, higher = more binding, comparable within an allelic series)"
same,binding signal,HOXB6 [15],"9.14 upbm affinity estimate (log intensity, higher = more binding, comparable within an allelic series)"
GTATCATA,binding signal,HOXA4 [4],"10.3 upbm affinity estimate (log intensity, higher = more binding, comparable within an allelic series)"
same,binding signal,HOXA4 [5],"10.6 upbm affinity estimate (log intensity, higher = more binding, comparable within an allelic series)"
same,binding signal,HOXA4 [6],"11 upbm affinity estimate (log intensity, higher = more binding, comparable within an allelic series)"
GGCGGACC,binding signal,ALX3 [16],"7.72 upbm affinity estimate (log intensity, higher = more binding, comparable within an allelic series)"
same,binding signal,ALX3 [17],"7.74 upbm affinity estimate (log intensity, higher = more binding, comparable within an allelic series)"
same,binding signal,ALX3 [18],"7.74 upbm affinity estimate (log intensity, higher = more binding, comparable within an allelic series)"
same,binding signal,ALX3 [19],"7.69 upbm affinity estimate (log intensity, higher = more binding, comparable within an allelic series)"
same,binding signal,ALX3 [20],"7.67 upbm affinity estimate (log intensity, higher = more binding, comparable within an allelic series)"
AGCGGCGC,binding signal,HOXD13 [1],"9.52 upbm affinity estimate (log intensity, higher = more binding, comparable within an allelic series)"
same,binding signal,HOXD13 [2],"9.67 upbm affinity estimate (log intensity, higher = more binding, comparable within an allelic series)"
same,binding signal,HOXD13 [3],"9.61 upbm affinity estimate (log intensity, higher = more binding, comparable within an allelic series)"
AGGGCCCG,binding signal,VAX1 [11],"6.78 upbm affinity estimate (log intensity, higher = more binding, comparable within an allelic series)"
same,binding signal,VAX1 [12],"7.02 upbm affinity estimate (log intensity, higher = more binding, comparable within an allelic series)"
same,binding signal,VAX1 [13],"6.91 upbm affinity estimate (log intensity, higher = more binding, comparable within an allelic series)"
GCAGTGGC,binding signal,VAX1 [11],"7.24 upbm affinity estimate (log intensity, higher = more binding, comparable within an allelic series)"
same,binding signal,VAX1 [12],"7.19 upbm affinity estimate (log intensity, higher = more binding, comparable within an allelic series)"
same,binding signal,VAX1 [13],"7.24 upbm affinity estimate (log intensity, higher = more binding, comparable within an allelic series)"
CATGATCA,binding signal,ALX3 [16],"8.19 upbm affinity estimate (log intensity, higher = more binding, comparable within an allelic series)"
same,binding signal,ALX3 [17],"9.26 upbm affinity estimate (log intensity, higher = more binding, comparable within an allelic series)"
same,binding signal,ALX3 [20],"8.21 upbm affinity estimate (log intensity, higher = more binding, comparable within an allelic series)"
GCCAGTCC,binding signal,HOXD13 [1],"9.53 upbm affinity estimate (log intensity, higher = more binding, comparable within an allelic series)"
same,binding signal,HOXD13 [2],"9.55 upbm affinity estimate (log intensity, higher = more binding, comparable within an allelic series)"
same,binding signal,HOXD13 [3],"9.63 upbm affinity estimate (log intensity, higher = more binding, comparable within an allelic series)"
